Test [1] has as its target Nuclear receptor subfamily 1 group I member 2 (Homo sapiens) (UniProt O75469). In words: Human pregnane X receptor (PXR) small molecule agonists, qHTS assay (AID 1346982). Further: nearly all actives have a fitted effect of over 35% in size. Summed up: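 PXR-Luc HepG2 cells (CYP3A4 promoter-driven luciferase) were seeded in medium with 5% charcoal-stripped FBS, left 5 hr at 37 C, then exposed to compounds in DMSO for 24 hr. Luminescence was read after ONE-Glo addition.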
For orientation: In qHTS, concentration-response curves come from the screen itself.

The target of test [2] is Nuclear receptor subfamily 1 group I member 2 (Rattus norvegicus) (UniProt Q9R1A7). In words: Rat pregnane X receptor (rPXR) activation by small molecules, qHTS assay (AID 1346983). Further: nearly all actives have a fitted effect of over 20% in size. The following applies: rPXR luciferase reporter cells, One-Glo luminescence, 24 h; hits give high values. Put shortly: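 Cell-based rPXR luciferase reporter assay, 2,000 cells per well, rested 5hr at 37 C before compound addition in DMSO, then 24 hr at 37 C. One-Glo reagent was added and luminescence read after 30 min at room temperature.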

Test [3] deals with Nuclear receptor subfamily 1 group I member 2 (Homo sapiens) (UniProt O75469). In words: CYP3A4 induction through human pregnane X receptor (PXR) by small molecules, qHTS assay (AID 1346984). Further: nearly all actives have a fitted effect of over 40% in size. Put shortly:
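DPX-2 cells (HepG2 co-transfected with PXR and CYP3A4 promoter-luciferase) treated with compounds 24 h at 37C; luciferin-IPA CYP3A4 substrate 3uM final added for 3 h, then One-Glo; luminescence read. qHTS format.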

The target is the same in test [4]. In words: Human pregnane X receptor (PXR) activation by small molecules, qHTS assay (AID 1346985). Further: nearly all actives have a fitted effect of over 40% in size. Summed up:
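DPX-2 cells (HepG2 co-transfected with a PXR response element and a CYP3A4-promoter luciferase construct) were seeded at 2,000 per well, rested 5 hr at 37C, then exposed to DMSO-dissolved compounds for 24 hr. Activation was read as luciferase luminescence.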

Test [5] has as its target Cytochrome P450 2D6 (Homo sapiens) (UniProt P10635). In words: Cytochrome P450 Family 2 Subfamily D Member 6 (CYP2D6) small molecule antagonists: luciferase reporter qHTS assay (AID 1671196). Further: nearly all actives have a fitted effect of over 50% in size. Further: potency means the concentration at half of the fitted maximal effect. On activity change, negative = inhibition: series mostly up to about 120 µM. Put shortly: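 CYP2D6 enzyme–substrate mix was held with compound for 10 min at room temperature, then NADPH regeneration solution was added and the reaction ran 1 h at room temperature. Luciferin product was detected by luminescence after 20 min with detection reagent.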
(In general: A reporter such as luciferase makes a cellular process visible.)

The target in test [6] is Cytochrome P450 2C19 (Homo sapiens) (UniProt P33261). In words: Cytochrome P450 Family 2 Subfamily C Member 19 (CYP2C19) small molecule antagonists: luciferase reporter qHTS assay (AID 1671197). Further: nearly all actives have a fitted effect of over 65% in size. Further: potency means the concentration at half of the fitted maximal effect. On activity change, negative = inhibition: series mostly up to about 120 µM. Put shortly: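 Relative luminescence units recorded 20 min after the detection reagent stopped a 1 h, 37C CYP2C19 reaction on proluciferin substrate, which was started by NADPH regeneration following 10 min room-temperature compound preincubation; ketoconazole positive control.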

The target of test [7] is Cytochrome P450 2C9 (Homo sapiens) (UniProt P11712). In words: Cytochrome P450 Family 2 Subfamily C Member 9 (CYP2C9) small molecule antagonists: luciferase reporter qHTS assay (AID 1671198). Further: nearly all actives have a fitted effect of over 50% in size. Further: potency means the concentration at half of the fitted maximal effect. On activity change, negative = inhibition: series mostly up to about 120 µM. Summed up: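 CYP2C9 activity was measured with a P450-Glo proluciferin substrate. Enzyme–substrate mix was held with compound for 10 min at room temperature, then NADPH regeneration solution was added for 1 h at 37C. Luciferin product was read as luminescence.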

The target of test [8] is Cytochrome P450 1A2 (Homo sapiens) (UniProt P05177). In words: Cytochrome P450 Family 1 Subfamily A Member 2 (CYP1A2) small molecule antagonists: luciferase reporter qHTS assay (AID 1671199). Further: nearly all actives have a fitted effect of over 50% in size. Further: potency means the concentration at half of the fitted maximal effect. On activity change, negative = inhibition: series mostly up to about 120 µM. Put shortly:
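Human CYP1A2 activity measured with a P450-Glo proluciferin substrate; compounds in DMSO preincubated 10 min at room temperature with enzyme-substrate mix, then NADPH regeneration system added for 1 h. Luciferin detection reagent, 20 min, luminescence read.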

Test [9] concerns the target Voltage-gated inwardly rectifying potassium channel KCNH2 (Homo sapiens) (UniProt Q12809). In words: Human Ether-a-go-go-Related Gene (hERG) channel small molecule antagonists: fluorescence cell-based qHTS assay (AID 1671200).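 Further: hERG-expressing U2OS cells given a thallium stimulus after FluxOR II dye loading; series mostly up to about 77 µM; nearly all actives have a fitted effect of over 50% in size.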 Summed up: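 First, 1000 cells per well are seeded and cultured overnight at 37 C. Next, FluxOR II dye is loaded for 1 h at room temperature, protected from light. After 10 more minutes, stimulus is added and fluorescence is read.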
For orientation: The hERG channel carries a current that helps repolarise heart muscle cells.

In test [10] the target is Cytochrome P450 3A4 (Homo sapiens) (UniProt P08684). In words: Cytochrome P450 Family 3 Subfamily A Member 4 (CYP3A4) small molecule antagonists: luciferase reporter qHTS assay (AID 1671201). Further: nearly all actives have a fitted effect of over 50% in size. Further: potency means the concentration at half of the fitted maximal effect. On activity change, negative = inhibition: series mostly up to about 120 µM. Summed up: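 Enzyme and proluciferin substrate are mixed with test chemicals for 10 min, then NADPH regeneration system drives turnover for 1 h at room temperature. A detection reagent halts the reaction; luminescence after 20 min gives relative activity.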

Molecules are shown by their SMILES. Inconclusive results are not listed. Unmarked numbers belong to inactive results. Active and inactive are the calls of the source. The call rests on the fitted dose curve; in most records, active means well fitted curve in the direction sought with a large enough effect in the repeat runs; inconclusive means weak or mixed curves; inactive means no such curve, though single readings can be large; an effect the other way counts as inactive or inconclusive.
On the % scale 0 is the no-effect control and ±100 the full control effect.

Sequence of Cytochrome P450 3A4 (Homo sapiens) (P08684 whole entry, looked up): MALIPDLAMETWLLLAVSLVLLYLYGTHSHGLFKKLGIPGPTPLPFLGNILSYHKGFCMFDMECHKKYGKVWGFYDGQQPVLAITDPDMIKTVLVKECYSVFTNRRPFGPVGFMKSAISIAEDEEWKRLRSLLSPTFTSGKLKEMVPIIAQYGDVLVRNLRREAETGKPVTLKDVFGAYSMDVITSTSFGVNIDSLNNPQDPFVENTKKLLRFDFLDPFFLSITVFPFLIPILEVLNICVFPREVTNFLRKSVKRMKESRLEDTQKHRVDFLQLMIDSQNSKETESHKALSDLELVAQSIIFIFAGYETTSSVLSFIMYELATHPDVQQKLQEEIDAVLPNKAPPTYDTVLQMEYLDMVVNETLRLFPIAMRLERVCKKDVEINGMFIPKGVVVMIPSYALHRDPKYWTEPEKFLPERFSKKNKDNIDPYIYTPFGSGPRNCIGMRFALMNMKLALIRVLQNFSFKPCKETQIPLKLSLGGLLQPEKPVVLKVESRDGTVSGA
Sequence of Cytochrome P450 2C9 (Homo sapiens) (P11712 whole entry, looked up): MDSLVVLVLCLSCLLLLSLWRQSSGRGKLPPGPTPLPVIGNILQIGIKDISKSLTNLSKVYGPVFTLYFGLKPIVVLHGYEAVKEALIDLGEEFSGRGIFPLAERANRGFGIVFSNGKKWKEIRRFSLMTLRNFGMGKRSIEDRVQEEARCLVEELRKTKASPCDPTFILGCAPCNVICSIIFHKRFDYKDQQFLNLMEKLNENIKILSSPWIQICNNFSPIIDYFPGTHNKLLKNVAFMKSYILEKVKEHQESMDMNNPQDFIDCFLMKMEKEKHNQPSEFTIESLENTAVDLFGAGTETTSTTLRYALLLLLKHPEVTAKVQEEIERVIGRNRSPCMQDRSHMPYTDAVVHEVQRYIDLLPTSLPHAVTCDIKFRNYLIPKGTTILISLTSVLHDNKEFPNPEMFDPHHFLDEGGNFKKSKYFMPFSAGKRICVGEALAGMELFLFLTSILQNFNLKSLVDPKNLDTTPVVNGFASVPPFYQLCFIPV
Sequence of Voltage-gated inwardly rectifying potassium channel KCNH2 (Homo sapiens) (Q12809 whole entry, looked up): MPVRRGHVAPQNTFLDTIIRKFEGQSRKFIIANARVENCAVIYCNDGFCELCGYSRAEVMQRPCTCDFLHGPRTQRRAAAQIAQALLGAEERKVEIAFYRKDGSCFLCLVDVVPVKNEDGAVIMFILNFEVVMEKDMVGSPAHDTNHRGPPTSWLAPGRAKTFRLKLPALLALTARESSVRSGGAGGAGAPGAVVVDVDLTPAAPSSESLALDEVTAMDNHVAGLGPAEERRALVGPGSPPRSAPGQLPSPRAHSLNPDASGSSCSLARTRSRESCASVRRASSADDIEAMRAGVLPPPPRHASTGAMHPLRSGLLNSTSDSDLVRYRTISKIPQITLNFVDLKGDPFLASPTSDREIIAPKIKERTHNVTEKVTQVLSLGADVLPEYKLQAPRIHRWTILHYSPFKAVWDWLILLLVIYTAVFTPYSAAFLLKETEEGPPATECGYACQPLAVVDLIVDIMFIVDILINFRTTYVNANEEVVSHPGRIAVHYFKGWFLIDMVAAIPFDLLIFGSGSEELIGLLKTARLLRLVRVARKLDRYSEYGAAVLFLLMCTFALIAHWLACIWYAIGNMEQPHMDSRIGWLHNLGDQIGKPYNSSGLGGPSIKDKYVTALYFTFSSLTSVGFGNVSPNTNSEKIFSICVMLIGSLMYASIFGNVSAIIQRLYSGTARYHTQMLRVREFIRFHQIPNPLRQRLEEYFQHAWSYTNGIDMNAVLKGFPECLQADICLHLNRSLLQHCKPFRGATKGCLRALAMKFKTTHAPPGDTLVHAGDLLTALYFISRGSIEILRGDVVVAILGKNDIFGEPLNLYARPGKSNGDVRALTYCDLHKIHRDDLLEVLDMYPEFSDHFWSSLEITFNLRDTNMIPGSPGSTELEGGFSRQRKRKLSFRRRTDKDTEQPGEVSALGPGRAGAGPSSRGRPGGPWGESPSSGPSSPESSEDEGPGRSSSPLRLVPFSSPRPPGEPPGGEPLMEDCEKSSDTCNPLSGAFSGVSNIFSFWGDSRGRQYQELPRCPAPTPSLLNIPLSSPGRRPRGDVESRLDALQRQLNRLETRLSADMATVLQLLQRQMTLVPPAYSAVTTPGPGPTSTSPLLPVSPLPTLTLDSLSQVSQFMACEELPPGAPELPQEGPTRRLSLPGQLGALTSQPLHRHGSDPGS
Sequence of Nuclear receptor subfamily 1 group I member 2 (Rattus norvegicus) (Q9R1A7 whole entry, looked up): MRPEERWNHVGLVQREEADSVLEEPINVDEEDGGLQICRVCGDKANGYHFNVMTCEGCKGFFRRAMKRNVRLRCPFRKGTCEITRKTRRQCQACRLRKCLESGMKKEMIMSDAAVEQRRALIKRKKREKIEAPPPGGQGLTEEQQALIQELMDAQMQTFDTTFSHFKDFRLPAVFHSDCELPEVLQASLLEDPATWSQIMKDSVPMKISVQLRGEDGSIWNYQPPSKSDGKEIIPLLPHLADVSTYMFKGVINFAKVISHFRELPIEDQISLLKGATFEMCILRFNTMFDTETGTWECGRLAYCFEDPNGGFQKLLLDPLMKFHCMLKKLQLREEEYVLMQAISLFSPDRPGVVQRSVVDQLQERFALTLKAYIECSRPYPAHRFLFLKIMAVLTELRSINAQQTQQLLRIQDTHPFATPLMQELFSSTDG
Sequence of Nuclear receptor subfamily 1 group I member 2 (Homo sapiens) (O75469 whole entry, looked up): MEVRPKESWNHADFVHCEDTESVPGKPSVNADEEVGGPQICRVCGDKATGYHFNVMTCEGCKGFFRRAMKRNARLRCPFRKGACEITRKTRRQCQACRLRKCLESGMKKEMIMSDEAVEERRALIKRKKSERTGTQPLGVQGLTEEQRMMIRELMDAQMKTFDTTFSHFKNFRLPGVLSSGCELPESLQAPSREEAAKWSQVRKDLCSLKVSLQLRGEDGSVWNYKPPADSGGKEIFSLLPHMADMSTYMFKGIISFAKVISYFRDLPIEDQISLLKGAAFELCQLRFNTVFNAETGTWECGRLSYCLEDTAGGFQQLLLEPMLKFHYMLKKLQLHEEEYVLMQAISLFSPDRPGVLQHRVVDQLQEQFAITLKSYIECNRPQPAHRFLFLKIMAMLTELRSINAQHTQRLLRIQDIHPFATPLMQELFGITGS
Sequence of Cytochrome P450 1A2 (Homo sapiens) (P05177 whole entry, looked up): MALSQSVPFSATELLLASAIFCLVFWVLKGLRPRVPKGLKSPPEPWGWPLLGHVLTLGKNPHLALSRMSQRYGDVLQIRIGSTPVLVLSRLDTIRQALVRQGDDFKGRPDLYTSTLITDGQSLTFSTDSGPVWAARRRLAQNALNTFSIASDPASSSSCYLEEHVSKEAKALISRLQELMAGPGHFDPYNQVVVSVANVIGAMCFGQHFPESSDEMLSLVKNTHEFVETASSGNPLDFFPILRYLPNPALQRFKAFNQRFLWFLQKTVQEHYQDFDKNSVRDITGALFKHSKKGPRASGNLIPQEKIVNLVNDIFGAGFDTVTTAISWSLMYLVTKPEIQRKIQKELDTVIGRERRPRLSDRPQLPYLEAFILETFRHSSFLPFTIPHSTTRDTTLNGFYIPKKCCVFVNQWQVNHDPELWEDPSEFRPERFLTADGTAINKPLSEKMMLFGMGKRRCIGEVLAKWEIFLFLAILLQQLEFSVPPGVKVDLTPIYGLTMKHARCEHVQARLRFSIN
Sequence of Cytochrome P450 2C19 (Homo sapiens) (P33261 whole entry, looked up): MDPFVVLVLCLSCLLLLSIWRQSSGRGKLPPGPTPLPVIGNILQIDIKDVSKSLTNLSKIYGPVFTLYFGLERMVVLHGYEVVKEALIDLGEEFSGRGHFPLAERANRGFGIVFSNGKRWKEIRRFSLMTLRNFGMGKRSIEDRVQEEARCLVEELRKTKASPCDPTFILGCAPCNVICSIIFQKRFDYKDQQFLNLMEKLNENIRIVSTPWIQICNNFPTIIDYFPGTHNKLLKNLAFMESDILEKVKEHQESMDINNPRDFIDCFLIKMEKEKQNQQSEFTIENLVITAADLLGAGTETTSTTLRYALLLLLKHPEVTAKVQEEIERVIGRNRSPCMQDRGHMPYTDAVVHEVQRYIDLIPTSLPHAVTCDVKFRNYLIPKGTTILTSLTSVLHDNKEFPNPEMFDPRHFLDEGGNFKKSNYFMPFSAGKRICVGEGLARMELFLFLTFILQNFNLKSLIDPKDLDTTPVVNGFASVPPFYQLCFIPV
Sequence of Cytochrome P450 2D6 (Homo sapiens) (P10635 whole entry, looked up): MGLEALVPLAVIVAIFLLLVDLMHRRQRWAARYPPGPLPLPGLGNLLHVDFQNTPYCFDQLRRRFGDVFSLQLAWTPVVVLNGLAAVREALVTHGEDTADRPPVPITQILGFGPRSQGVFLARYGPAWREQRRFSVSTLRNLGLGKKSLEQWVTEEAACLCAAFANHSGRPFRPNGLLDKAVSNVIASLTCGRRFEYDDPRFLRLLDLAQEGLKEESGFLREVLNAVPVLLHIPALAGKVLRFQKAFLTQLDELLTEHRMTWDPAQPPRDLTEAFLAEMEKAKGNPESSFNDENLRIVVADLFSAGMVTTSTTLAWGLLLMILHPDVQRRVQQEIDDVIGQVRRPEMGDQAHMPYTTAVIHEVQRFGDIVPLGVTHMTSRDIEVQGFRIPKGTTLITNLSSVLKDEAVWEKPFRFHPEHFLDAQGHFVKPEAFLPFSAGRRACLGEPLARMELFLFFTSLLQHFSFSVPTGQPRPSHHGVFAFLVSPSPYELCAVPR

On to `CCNC(=O)NCc1cccc(Cl)c1`, for which the Potency entry in test [1], in test [3], in test [4], in [5], in test [6] and in [7] was “inactive” in each case. The Potency result in test [8] and in test [9] was “inactive” in each case. For the same compound, the max activation in test [2] was -1.55%.

As to `CC(C)OC(=O)OCOP(=O)(CO[C@H](C)Cn1cnc2c(N)ncnc21)OCOC(=O)OC(C)C`, the Potency entry in test [1], in test [3], in test [4], in test [5], in test [6] and in [8] was “inactive” in each case. Also, the Potency entry in [9] is “inactive”. In addition, in test [2], the max activation was -6.83%.

As for `CCCC(=O)Nc1ccc(OCC(O)CNC(C)C)c(C(C)=O)c1` (configuration not stated), the Potency result in [1], in test [3], in test [4], in test [6], in test [9] and in test [10] was “inactive” each time. The max activation in [2] is -1.06%.

With `O=C(O)[C@H](O)c1ccccc1`, the Potency entry in [1], in test [3], in test [4], in [5], in [8] and in test [9] was “inactive” each time. In addition, in [10], the Potency entry is “inactive”. In test [2], the max activation was -3.01%.

With `CN(C)CCOC(=O)C(c1ccccc1)C1(O)CCCC1` (configuration not stated), the Potency result in test [1], in test [3], in test [4], in [7], in test [8] and in test [9] was “inactive” throughout. Further, the Potency result in test [10] is “inactive”. Moreover, the max activation in test [2] is 3.01%.

For `OC[C@H]1O[C@@H](O[C@@H]2[C@@H](CO)O[C@](O)(CO)[C@H]2O)[C@H](O)[C@@H](O)[C@H]1O`, the Potency entry in test [1], in test [3], in test [4], in test [5], in test [6] and in test [7] was “inactive” each time. Besides, the Potency entry in test [8], in [9] and in test [10] was “inactive” in each case. The max activation in test [2] was -1.58%.

Consider `CC(C)(C)NC[C@H](O)COc1cccc2c1CCCC2=O`, for which the Potency result in [1], in [3], in test [4], in [6], in test [7] and in test [8] was “inactive” throughout. Moreover, the Potency entry in test [9] and in [10] was “inactive” in each case. For the same compound, in test [2], the max activation is 0.088%.

On to `Cc1ncc([N+](=O)[O-])n1CC(C)O` (configuration not stated), for which the Potency entry in test [1], in test [3], in [5], in test [6], in test [9] and in test [10] was “inactive” throughout. Also, the max activation in test [2] was -2.68%.

Turning to `CC1(C)O[C@H]2CC(=O)OC[C@]23[C@H]2CC[C@@]4(C)[C@H](c5ccoc5)OC(=O)[C@H]5O[C@]54[C@]2(C)C(=O)C[C@@H]13`, the Potency entry in [1], in test [3], in [4], in test [5], in test [6] and in test [7] was “inactive” throughout. The Potency entry in [8] and in [9] was “inactive” each time. Further, in [2], the max activation was 5.81%.

Consider `N[C@@H](CSCCCO)C(=O)O`, for which the activation in [1] is -4.99% [at 19 µM]. In addition, the max activation in test [2] was -2.52%. In addition, the Potency result in test [3] and in [4] was “inactive” throughout. For the same compound, the activity change, negative = inhibition is -4.36% [at 23.6 µM] in [5]; 3.16% [at 23.6 µM] in [6]; 4.77% [at 23.6 µM] in test [7]; 12.2% [at 23.6 µM] in test [8]; 17.6% [at 15.8 µM] in test [9].

`Nc1nc(-c2ccccc2)c(Br)c(=O)[nH]1`: the Potency entry in test [1], in test [3], in test [4], in test [5], in test [6] and in test [7] was “inactive” throughout. The Potency entry in test [8], in test [9] and in test [10] was “inactive” in each case. For the same compound, the max activation in test [2] was -0.177%.

For the compound `O=C(Cn1ccnc1[N+](=O)[O-])NCc1ccccc1`, the Potency result in [1], in test [3], in test [4], in [7], in [8] and in test [9] was “inactive” each time. Further, the Potency result in test [10] is “inactive”. Also, the max activation in test [2] was -1.78%.

As to `O=C(NCN1CCOCC1)c1cnccn1`, the Potency entry in test [1], in [3], in test [4], in test [5], in test [6] and in test [8] was “inactive” in each case. Besides, the Potency result in [9] and in test [10] was “inactive” each time. Also, the max activation in test [2] is -1.75%.

Turning to `COc1ccc2c(c1)c1c3n2CCN(C)C3=NCC1`, the Potency entry in [1], in test [3], in [4], in test [6], in [7] and in test [9] was “inactive” each time. Further, in test [10], the Potency entry is “inactive”. In addition, the max activation in test [2] was 5.26%. Also, the Potency in [5] is 15.5 µM (active).

Take `CC1(C)Oc2ccc(C#N)cc2[C@@H](N2CCCC2=O)[C@@H]1O`: the Potency result in test [1], in test [3], in test [4], in [5], in test [6] and in test [9] was “inactive” throughout. Moreover, the Potency result in [10] is “inactive”. Also, the max activation in test [2] is 0.645%.

Consider `CC1=C(C(=O)O)N2C(=O)[C@@H](NC(=O)[C@H](N)c3ccccc3)[C@H]2SC1`, for which the Potency result in [1] and in test [4] was “inactive” throughout. The max activation in [2] is -2.36%.

Turning to `CCCCCC(C)O` (configuration not stated), the Potency result in [1], in test [5], in [6], in [7], in test [8] and in test [9] was “inactive” throughout. In [10], the Potency entry is “inactive”.

Consider `CCC(=O)c1c(O)cc(O)cc1O`, for which the Potency entry in test [1], in [3], in [4], in test [6] and in test [9] was “inactive” each time. The Potency in test [5] was 27.5 µM (active); in test [7] it was 13.8 µM (active); in test [8], 12.9 µM (active).

Turning to `Cc1ccnc(N)c1`, the Potency entry in test [1], in test [5], in [6], in [7], in test [8] and in test [9] was “inactive” each time. Besides, the Potency result in test [10] was “inactive”.

Take `CC(=O)CCC1=C(C)CCCC1(C)C`: the Potency entry in test [1], in test [5] and in test [9] was “inactive” throughout. Also, the Potency was 35.6 µM (active) in test [6], 31.7 µM (active) in test [7], 39.9 µM (active) in test [8] and 10 µM (active) in test [10].

Turning to `CC(=O)OCC(=O)Nc1cc(C#N)cc(NC(=O)COC(C)=O)c1Cl`, the Potency result in [1], in test [5], in test [6], in test [7], in test [8] and in test [9] was “inactive” throughout. Moreover, in test [10], the Potency entry was “inactive”.

Regarding `OCCN1CCOCC1`, the Potency result in test [1], in [5], in [6], in [7], in test [8] and in test [9] was “inactive” each time.

Take `CC12CCC(C1)C(C)(C)C2O` (configuration not stated): the Potency result in test [1], in test [5], in test [6], in test [7], in test [8] and in test [9] was “inactive” throughout.

With `C/C(CC(C)C)=N\O`, the Potency result in [1], in test [5], in test [6], in test [7], in [8] and in [9] was “inactive” in each case. Further, the Potency entry in [10] is “inactive”.

On to `[O]=[Mo](=[O])=[O]`, for which, in test [1], the activation was 1.34% [at 19 µM]. Further, the activity change, negative = inhibition in test [5] is -4.35% [at 23.6 µM]; in [6], -2.98% [at 23.6 µM]; in test [7], -0.296% [at 23.6 µM]; in test [8], 2.53% [at 23.6 µM]; in test [9] it was -1.28% [at 15.8 µM].
